# Columns and labels:
# [1] = molecular target: T1, Ephrin type-A receptor 3 (Homo sapiens) (UniProt P29320); details: at 10 µM
# T1 sequence (whole entry): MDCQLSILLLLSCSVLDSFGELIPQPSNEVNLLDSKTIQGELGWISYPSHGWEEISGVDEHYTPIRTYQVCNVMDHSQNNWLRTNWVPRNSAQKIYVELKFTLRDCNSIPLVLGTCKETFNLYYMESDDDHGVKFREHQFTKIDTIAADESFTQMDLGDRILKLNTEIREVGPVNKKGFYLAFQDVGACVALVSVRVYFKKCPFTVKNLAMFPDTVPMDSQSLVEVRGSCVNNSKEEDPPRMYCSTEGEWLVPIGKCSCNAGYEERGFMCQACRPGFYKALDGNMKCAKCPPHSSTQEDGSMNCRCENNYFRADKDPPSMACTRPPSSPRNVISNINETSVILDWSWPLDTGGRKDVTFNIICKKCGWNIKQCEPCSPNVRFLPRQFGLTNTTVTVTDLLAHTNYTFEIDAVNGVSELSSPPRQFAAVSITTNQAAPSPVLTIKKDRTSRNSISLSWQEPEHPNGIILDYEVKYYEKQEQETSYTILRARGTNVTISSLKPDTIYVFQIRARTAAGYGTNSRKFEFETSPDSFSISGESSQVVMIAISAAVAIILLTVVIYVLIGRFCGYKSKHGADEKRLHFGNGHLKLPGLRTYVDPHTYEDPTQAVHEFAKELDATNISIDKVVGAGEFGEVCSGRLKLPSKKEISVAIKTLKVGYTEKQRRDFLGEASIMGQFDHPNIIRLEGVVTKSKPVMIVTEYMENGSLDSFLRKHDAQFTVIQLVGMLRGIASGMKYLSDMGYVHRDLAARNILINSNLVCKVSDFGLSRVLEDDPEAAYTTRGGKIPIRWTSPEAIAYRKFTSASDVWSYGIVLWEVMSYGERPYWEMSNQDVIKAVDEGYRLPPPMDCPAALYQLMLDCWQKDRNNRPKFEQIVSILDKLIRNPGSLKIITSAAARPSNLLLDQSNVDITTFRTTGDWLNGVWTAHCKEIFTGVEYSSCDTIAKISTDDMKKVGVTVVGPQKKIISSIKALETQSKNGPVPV
# [2] = molecular target: Ephrin type-A receptor 4 (Homo sapiens) (UniProt P54764); details: at 1 µM
# Chain of Ephrin type-A receptor 4 (Homo sapiens) (P54764 whole entry): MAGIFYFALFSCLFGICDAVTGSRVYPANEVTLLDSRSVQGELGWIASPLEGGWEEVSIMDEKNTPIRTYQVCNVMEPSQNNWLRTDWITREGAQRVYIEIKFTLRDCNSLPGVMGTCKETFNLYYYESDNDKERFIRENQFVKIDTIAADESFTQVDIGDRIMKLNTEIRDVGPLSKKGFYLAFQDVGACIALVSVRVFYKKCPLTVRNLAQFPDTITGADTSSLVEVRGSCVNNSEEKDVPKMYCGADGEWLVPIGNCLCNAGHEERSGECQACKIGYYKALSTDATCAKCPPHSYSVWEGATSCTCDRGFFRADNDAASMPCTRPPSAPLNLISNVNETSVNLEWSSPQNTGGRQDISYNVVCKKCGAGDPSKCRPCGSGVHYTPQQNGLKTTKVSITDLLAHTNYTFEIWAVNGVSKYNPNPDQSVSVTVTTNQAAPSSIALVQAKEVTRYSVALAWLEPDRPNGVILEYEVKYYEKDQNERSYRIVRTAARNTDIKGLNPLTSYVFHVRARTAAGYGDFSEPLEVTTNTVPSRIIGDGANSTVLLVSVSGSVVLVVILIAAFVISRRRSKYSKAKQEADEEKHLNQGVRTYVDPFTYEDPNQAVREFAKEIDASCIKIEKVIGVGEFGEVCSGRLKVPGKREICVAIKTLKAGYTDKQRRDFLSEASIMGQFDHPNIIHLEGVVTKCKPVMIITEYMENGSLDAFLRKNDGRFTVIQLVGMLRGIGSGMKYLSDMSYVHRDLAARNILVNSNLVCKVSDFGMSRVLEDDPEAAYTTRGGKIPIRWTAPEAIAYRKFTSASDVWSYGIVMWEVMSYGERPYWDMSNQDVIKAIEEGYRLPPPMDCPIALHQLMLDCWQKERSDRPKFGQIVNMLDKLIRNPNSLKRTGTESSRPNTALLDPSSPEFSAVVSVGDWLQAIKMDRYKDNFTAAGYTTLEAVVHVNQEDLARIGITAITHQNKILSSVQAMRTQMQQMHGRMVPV
# [3] = molecular target: Ephrin type-A receptor 4 (Homo sapiens) (UniProt P54764); details: at 10 µM
# [4] = molecular target: Ephrin type-A receptor 5 (Homo sapiens) (UniProt P54756); details: at 1 µM
# Chain of Ephrin type-A receptor 5 (Homo sapiens) (P54756 whole entry): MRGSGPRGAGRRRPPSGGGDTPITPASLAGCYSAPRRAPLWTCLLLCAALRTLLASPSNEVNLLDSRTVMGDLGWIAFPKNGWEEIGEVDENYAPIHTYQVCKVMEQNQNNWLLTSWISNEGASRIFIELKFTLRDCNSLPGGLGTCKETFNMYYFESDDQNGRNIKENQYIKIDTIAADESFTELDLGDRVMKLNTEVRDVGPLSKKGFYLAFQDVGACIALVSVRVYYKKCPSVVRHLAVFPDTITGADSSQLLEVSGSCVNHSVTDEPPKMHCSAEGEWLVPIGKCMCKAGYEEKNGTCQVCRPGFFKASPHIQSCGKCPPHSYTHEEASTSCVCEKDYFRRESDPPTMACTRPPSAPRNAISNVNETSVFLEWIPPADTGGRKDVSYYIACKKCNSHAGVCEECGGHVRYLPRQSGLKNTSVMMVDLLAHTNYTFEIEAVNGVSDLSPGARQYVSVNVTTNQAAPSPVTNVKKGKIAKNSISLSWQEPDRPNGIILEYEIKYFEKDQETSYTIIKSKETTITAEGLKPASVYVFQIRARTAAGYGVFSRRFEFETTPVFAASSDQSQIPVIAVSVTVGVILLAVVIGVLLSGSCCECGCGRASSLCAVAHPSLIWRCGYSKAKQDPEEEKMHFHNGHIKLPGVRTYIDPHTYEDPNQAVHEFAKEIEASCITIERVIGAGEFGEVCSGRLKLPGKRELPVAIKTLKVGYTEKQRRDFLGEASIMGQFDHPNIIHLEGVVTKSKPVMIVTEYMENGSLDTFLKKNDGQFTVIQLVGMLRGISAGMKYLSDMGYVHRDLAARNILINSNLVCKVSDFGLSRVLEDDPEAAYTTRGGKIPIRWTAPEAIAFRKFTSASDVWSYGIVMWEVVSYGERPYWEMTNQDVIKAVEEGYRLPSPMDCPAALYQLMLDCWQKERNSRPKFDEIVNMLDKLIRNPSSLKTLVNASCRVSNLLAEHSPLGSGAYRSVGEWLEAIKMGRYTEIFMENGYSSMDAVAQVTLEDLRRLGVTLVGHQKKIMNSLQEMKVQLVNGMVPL
# [5] = molecular target: Ephrin type-A receptor 5 (Homo sapiens) (UniProt P54756); details: at 10 µM
# [6] = molecular target: Ephrin type-A receptor 7 (Homo sapiens) (UniProt Q15375); details: at 1 µM
# Chain of Ephrin type-A receptor 7 (Homo sapiens) (Q15375 28-998 limits assumed): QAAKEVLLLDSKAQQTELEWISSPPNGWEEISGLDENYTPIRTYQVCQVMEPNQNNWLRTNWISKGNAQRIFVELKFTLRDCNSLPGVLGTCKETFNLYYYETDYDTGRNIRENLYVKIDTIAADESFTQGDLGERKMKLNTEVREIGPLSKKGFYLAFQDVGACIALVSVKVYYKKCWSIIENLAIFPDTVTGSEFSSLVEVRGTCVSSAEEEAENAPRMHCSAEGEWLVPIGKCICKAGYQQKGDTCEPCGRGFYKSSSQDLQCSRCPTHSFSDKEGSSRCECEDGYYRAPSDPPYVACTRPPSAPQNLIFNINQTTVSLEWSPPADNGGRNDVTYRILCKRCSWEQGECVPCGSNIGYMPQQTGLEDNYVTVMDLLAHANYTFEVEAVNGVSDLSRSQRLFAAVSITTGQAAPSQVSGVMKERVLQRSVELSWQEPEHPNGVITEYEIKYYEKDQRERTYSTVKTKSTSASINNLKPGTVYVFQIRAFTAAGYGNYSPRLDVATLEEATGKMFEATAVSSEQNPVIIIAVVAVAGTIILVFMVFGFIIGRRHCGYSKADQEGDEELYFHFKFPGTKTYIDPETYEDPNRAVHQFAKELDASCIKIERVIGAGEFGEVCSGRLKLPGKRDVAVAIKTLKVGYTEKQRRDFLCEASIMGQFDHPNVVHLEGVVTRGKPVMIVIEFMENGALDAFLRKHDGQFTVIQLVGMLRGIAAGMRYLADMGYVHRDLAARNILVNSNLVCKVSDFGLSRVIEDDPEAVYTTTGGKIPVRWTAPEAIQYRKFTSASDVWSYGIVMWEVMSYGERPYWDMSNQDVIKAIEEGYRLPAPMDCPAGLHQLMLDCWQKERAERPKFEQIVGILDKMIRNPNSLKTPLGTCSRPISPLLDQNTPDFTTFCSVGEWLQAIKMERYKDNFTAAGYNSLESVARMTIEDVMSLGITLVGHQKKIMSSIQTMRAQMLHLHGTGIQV
# [7] = molecular target: Ephrin type-A receptor 7 (Homo sapiens) (UniProt Q15375); details: at 10 µM
# [8] = molecular target: T2, Ephrin type-A receptor 8 (Homo sapiens) (UniProt P29322); details: at 1 µM
# T2 sequence (whole entry): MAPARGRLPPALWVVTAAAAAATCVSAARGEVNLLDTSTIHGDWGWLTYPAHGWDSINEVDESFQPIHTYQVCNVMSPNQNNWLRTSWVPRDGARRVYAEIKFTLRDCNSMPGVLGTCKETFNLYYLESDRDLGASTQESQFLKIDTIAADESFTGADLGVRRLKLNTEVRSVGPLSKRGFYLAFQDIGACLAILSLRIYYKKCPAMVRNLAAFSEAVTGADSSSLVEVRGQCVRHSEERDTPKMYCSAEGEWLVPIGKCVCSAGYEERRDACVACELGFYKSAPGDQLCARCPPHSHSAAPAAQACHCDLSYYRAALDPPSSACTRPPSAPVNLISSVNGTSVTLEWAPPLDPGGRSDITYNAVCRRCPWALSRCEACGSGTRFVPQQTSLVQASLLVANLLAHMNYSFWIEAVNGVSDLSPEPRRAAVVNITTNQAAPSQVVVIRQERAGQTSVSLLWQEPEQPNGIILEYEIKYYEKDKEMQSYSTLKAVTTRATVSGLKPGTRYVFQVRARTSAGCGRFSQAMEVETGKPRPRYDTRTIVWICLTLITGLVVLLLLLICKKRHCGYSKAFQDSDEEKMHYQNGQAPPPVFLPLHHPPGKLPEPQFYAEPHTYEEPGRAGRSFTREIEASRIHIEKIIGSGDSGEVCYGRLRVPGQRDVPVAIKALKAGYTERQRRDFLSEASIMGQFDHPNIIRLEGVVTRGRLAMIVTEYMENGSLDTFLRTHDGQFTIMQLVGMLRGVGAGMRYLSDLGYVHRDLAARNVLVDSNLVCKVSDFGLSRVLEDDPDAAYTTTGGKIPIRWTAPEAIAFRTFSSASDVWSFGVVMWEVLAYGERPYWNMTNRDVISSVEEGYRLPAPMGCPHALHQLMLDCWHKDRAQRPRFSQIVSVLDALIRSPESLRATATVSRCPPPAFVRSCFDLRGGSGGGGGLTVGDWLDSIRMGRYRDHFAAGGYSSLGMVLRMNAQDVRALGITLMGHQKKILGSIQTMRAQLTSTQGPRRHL
# [9] = molecular target: T2, Ephrin type-A receptor 8 (Homo sapiens); details: at 10 µM
# [10] = molecular target: T3, Ephrin type-B receptor 1 (Homo sapiens) (UniProt P54762); details: at 1 µM
# T3 sequence (whole entry): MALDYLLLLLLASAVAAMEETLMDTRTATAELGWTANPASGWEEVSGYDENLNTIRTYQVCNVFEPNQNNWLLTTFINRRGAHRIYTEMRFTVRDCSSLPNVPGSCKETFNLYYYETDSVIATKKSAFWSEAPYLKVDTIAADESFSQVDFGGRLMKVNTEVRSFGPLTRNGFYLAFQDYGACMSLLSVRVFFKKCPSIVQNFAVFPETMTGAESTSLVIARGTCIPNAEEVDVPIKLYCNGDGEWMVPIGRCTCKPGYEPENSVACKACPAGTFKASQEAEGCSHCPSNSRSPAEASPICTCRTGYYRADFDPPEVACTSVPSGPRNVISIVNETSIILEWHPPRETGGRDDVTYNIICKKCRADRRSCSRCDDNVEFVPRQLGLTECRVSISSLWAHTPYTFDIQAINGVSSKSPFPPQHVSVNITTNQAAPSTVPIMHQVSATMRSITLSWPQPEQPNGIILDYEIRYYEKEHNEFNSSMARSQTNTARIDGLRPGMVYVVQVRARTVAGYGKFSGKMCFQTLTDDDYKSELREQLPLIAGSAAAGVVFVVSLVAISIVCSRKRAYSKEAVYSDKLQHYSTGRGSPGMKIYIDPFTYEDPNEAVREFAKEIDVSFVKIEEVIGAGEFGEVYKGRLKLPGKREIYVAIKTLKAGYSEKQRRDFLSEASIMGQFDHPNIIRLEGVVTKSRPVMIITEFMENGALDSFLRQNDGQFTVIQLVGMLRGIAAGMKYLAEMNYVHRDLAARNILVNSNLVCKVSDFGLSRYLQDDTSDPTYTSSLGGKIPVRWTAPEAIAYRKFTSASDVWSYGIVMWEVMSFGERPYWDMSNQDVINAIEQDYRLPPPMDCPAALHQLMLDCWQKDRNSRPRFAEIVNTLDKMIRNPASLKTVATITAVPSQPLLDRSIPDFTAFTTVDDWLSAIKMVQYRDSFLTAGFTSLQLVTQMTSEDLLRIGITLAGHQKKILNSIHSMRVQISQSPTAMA
smiles,measurement,setting,value
COc1ccc(OC)c2c(=S)c3ccccc3[nH]c12,residual activity,[1],97%
same,residual activity,[2],100%
same,residual activity,[3],105%
same,residual activity,[4],101%
same,residual activity,[5],96%
same,residual activity,[6],92%
same,residual activity,[7],89%
same,residual activity,[8],96%
same,residual activity,[9],100%
same,residual activity,[10],97%
